Laboratory results taken from PubChem BioAssay (NCI).
This is part of a sample that, as a whole, favours compounds with a hit. Of some 83,000 tested, about 20% had one in any assay.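 Interpretation: 100, growth as untreated; towards 0, rising growth inhibition; 0, no net growth; 0 to -100, cell death. Compounds scoring below 10 were considered active.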 Values without a mark were called inactive. Calls of active or inactive are those of the source.

What was measured:
Test in all cases: NCI-60 one-dose screen, 48 h (100 = growth as untreated, 0 = no growth, -100 = all killed)
Details in all cases: 10 µM
[1] = tested on: T-47D breast
[2] = tested on: BT-549 breast
[3] = tested on: MDA-MB-435 melanoma
[4] = tested on: SW-620 colon
[5] = tested on: MCF7 breast
[6] = tested on: HCC-2998 colon
[7] = tested on: KM12 colon
[8] = tested on: HCT-116 colon

SMILES	growth [1]	growth [2]	growth [3]	growth [4]	growth [5]	growth [6]	growth [7]	growth [8]
OC(CNC1CCCC1)Cn1c2ccccc2c2ccccc21 (stereo not given)	-1.44% (active)	53.8%	-2.91% (active)	-25.5% (active)	-66.2% (active)	1.39% (active)	21.6%	–
CC(=O)CS(C)(=O)=O	109%	109%	106%	102%	105%	102%	114%	–
COc1ccc(/C=C2\CCC3C(CCCC34OCCO4)C2=O)cc1 (stereo not given)	75.4%	88.4%	29.9%	75.6%	70.6%	92.4%	67.7%	–
O=C(N/N=C/c1ccccc1O)c1ccccc1	25.5%	60.4%	56.7%	42.2%	3.31% (active)	–	35.4%	14.9%
CC(C)c1[nH]nc2c(NCc3ccc(-c4ccccn4)cc3)nc(SCCN(C)C)nc12	-6.72% (active)	-43.1% (active)	0.81% (active)	9.8% (active)	4.04% (active)	-15.7% (active)	8.47% (active)	–
CCC(OC(=O)CC(C)C)c1ccccc1 (stereo not given)	84.5%	101%	104%	105%	94.3%	101%	107%	–
Cc1ccc([P+](Cc2ccccc2)(c2ccccc2)c2ccccc2)cc1	-3.45% (active)	-4.96% (active)	2.32% (active)	24.4%	9.62% (active)	21.6%	8.34% (active)	–
Cc1cc(=O)oc2cc(OCc3cn(CC(O)CO)nn3)ccc12 (stereo not given)	86.8%	97.5%	116%	74%	109%	–	111%	98.8%
Cc1nc2sccn2c1-c1csc(Nc2cccc(Cl)c2C)n1	36.2%	43.9%	7.55% (active)	49.1%	38.1%	69%	50.8%	–
Cc1ccc(S(=O)(=O)Nc2cccc3[nH]c(C(F)(F)F)nc23)cc1	47.2%	52%	-31.5% (active)	18.6%	13.2%	28.1%	21%	–
COc1ccc(CCc2nc3cc(-c4c(C)noc4C)ccc3n2CCN2CCOCC2)cc1	28.2%	81.4%	26.1%	26.6%	34.5%	47.3%	33.6%	–
COc1cccc2c1C(=O)c1c(O)c3c(c(O)c1C2=O)C[C@@](O)(C(=O)COC(=O)c1cccnc1)C[C@@H]3OC1CC(N)C(O)C(C)O1 (stereo not given in full)	-2.37% (active)	5.42% (active)	-87.5% (active)	3.34% (active)	4.11% (active)	-50.3% (active)	-0.352% (active)	–
CC[C@@]1(C(N)=O)CC2C=CC1C2 (stereo not given in full)	103%	104%	106%	113%	99.5%	108%	119%	–
FC(F)(F)c1ccc(-c2cnc(Cl)nc2NCc2cc(C(F)(F)F)cc(C(F)(F)F)c2)cc1	10.5%	26.2%	14.3%	17.5%	4.38% (active)	–	13.1%	4.49% (active)
CC(=O)OC1Oc2ccccc2-c2oc(=O)c(-c3ccc(F)cc3)cc21 (stereo not given)	77.2%	80.6%	51.5%	12.8%	63.2%	–	89.9%	86.5%
COc1ccc(-c2nc(-c3nc4ccc(OC)cc4[nH]3)c3ccccn23)cc1	36.7%	77.6%	81.5%	93.3%	69.4%	86.4%	–	–
COc1ccc2nc(/C=C/c3ccc(N(C)C)cc3)sc2c1	300%	104%	90.3%	93.6%	96.6%	–	104%	105%
C(=C\c1nc2ccccc2s1)/c1ccc(N2CCOCC2)s1	1.72% (active)	89.5%	64.9%	101%	80.2%	–	48.6%	55.4%
COc1ccc2c(c1)/C(=C/c1cc(OC)c(OC)c(OC)c1)C(=O)N2C	-11.1% (active)	57.1%	-50.3% (active)	1.64% (active)	4.54% (active)	–	-20.8% (active)	19.3%
CN1CCN(c2nc(-c3cccnc3)nc3sc4c(c23)CCCCCC4)CC1	77.4%	95.3%	98.4%	102%	88.2%	56.7%	100%	–
Cc1cn(C(=O)/C(Cl)=C(/Cl)C(=O)O)c2ccccc12	101%	111%	109%	104%	108%	108%	108%	–
COc1ccc(-c2[nH]ncc2-c2cc(OC)c(OC)c(OC)c2)cc1	58.1%	-6.65% (active)	-48% (active)	23.6%	6.61% (active)	-3.98% (active)	-8.7% (active)	–
O=S(=O)(NCl)c1ccccc1	92%	102%	98.9%	107%	85.5%	97.3%	102%	–
Clc1cc(Cl)c(Cl)c(-c2nc(-c3cccnc3)cs2)c1	-7.29% (active)	98.3%	4.27% (active)	46.2%	63.6%	–	103%	40.2%
O=C1CC[C@@H](C(=O)N[C@H]2CSSC[C@@H](C(=O)N/C=C/c3ccc(O)cc3)NC(=O)[C@H](Cc3ccccc3)NC(=O)[C@@H]3CCCN3C(=O)[C@@H]3CCCN3C2=O)N1	78.3%	120%	104%	97.2%	96.8%	98.9%	97.9%	–
O=C(C=P(c1ccccc1)(c1ccccc1)c1ccccc1)c1ccc(Br)cc1	87.9%	107%	106%	80.7%	92.4%	–	83.4%	67.8%
Cc1cc(C)c2c(Nc3ncnc4c3sc3nc(C)cc(C)c34)n[nH]c2n1	89.8%	101%	98.7%	101%	103%	113%	111%	–
CCc1ccc(Nc2cc(C)nc3nc(C)nn23)cc1	-68.3% (active)	40.7%	-97.2% (active)	-68.9% (active)	-92% (active)	-69.8% (active)	3.49% (active)	–
